Data from PubChem BioAssay (NCI).
This is part of a sample that, as a whole, favours compounds with a hit. Of some 83,000 tested, about 20% had one in any assay.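 Single-concentration screen, 48 h exposure, 96-well plates. Endpoint: percent growth. Below 10 = active.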 The source made the active and inactive calls.

Experiments:
Assay in all cases: NCI-60 one-dose screen, 48 h (100 = growth as untreated, 0 = no growth, -100 = all killed)
Conditions in all cases: 10 µM unless noted
SR leukemia = system: SR leukemia
RPMI-8226 leukemia = system: RPMI-8226 leukemia
OVCAR-8 ovarian = system: OVCAR-8 ovarian
OVCAR-5 ovarian = system: OVCAR-5 ovarian
OVCAR-4 ovarian = system: OVCAR-4 ovarian
SK-OV-3 ovarian = system: SK-OV-3 ovarian
IGROV1 ovarian = system: IGROV1 ovarian
OVCAR-3 ovarian = system: OVCAR-3 ovarian
HS 578T breast = system: HS 578T breast
NCI/ADR-RES ovarian = system: NCI/ADR-RES ovarian
T-47D breast = system: T-47D breast
BT-549 breast = system: BT-549 breast
MDA-MB-435 melanoma = system: MDA-MB-435 melanoma
SW-620 colon = system: SW-620 colon
MCF7 breast = system: MCF7 breast
HCT-116 colon = system: HCT-116 colon
HCC-2998 colon = system: HCC-2998 colon
KM12 colon = system: KM12 colon

Measured: growth

O=C(CSc1nnc(-c2cc(-c3ccc(Cl)cc3)nc3ccccc23)n1-c1ccccc1)Nc1ccc(Cl)cc1
inactive: SR leukemia 78.6% | RPMI-8226 leukemia 102% | OVCAR-8 ovarian 98.3% | OVCAR-5 ovarian 102% | OVCAR-4 ovarian 108% | SK-OV-3 ovarian 94.6% | IGROV1 ovarian 97.8% | OVCAR-3 ovarian 106% | HS 578T breast 109% | NCI/ADR-RES ovarian 99.4% | T-47D breast 96.5% | BT-549 breast 110% | MDA-MB-435 melanoma 102% | SW-620 colon 106% | MCF7 breast 88.3% | HCT-116 colon 86.3% | HCC-2998 colon 111% | KM12 colon 102%

COc1ccc(C(=O)C2OC3=C(C(=O)CC(C)(C)C3)C2c2cccc(Oc3ccccc3)c2)cc1 (stereo unspecified)
inactive: SR leukemia 71.2% | RPMI-8226 leukemia 85.7% | OVCAR-8 ovarian 88.9% | OVCAR-5 ovarian 97.6% | OVCAR-4 ovarian 86.3% | SK-OV-3 ovarian 91.4% | IGROV1 ovarian 95.9% | OVCAR-3 ovarian 103% | HS 578T breast 93.4% | NCI/ADR-RES ovarian 92.7% | T-47D breast 76% | BT-549 breast 92.1% | MDA-MB-435 melanoma 90.8% | SW-620 colon 93.6% | MCF7 breast 89.3% | HCT-116 colon 84.6% | HCC-2998 colon 113% | KM12 colon 94.6%

CC(C)(C)c1ccc(C(=O)Nc2sc3c(c2C#N)CCC(=O)C3)cc1
inactive: OVCAR-8 ovarian 16.6% | OVCAR-5 ovarian 21% | SK-OV-3 ovarian 57.4% | IGROV1 ovarian 25.8% | HS 578T breast 30.5% | HCC-2998 colon 48.1% | KM12 colon 12%
active: SR leukemia 4.39% | RPMI-8226 leukemia -8.65% | OVCAR-4 ovarian -73.8% | OVCAR-3 ovarian -29.6% | NCI/ADR-RES ovarian 9.31% | T-47D breast -31.8% | BT-549 breast -11.7% | MDA-MB-435 melanoma 6.81% | SW-620 colon -51% | MCF7 breast 8.36% | HCT-116 colon 2.24%

COc1cc(C(=O)n2nc(NCCCc3ccccc3)c3cc(N)ccc32)cc(OC)c1OC
inactive: SR leukemia 52.3% | RPMI-8226 leukemia 69.5% | OVCAR-8 ovarian 82.8% | OVCAR-5 ovarian 93.3% | OVCAR-4 ovarian 105% | SK-OV-3 ovarian 104% | IGROV1 ovarian 110% | OVCAR-3 ovarian 101% | HS 578T breast 111% | NCI/ADR-RES ovarian 68.4% | T-47D breast 66% | BT-549 breast 97.1% | MDA-MB-435 melanoma 99% | SW-620 colon 112% | MCF7 breast 89.3% | HCT-116 colon 90.1% | HCC-2998 colon 105% | KM12 colon 88.5%

CC(=O)CC(=O)c1ccccc1.[Cu+2]
inactive: SR leukemia 51.8% | RPMI-8226 leukemia 97.8% | OVCAR-8 ovarian 110% | OVCAR-5 ovarian 107% | OVCAR-4 ovarian 106% | SK-OV-3 ovarian 82.4% | IGROV1 ovarian 87% | OVCAR-3 ovarian 114% | HS 578T breast 119% | NCI/ADR-RES ovarian 104% | T-47D breast 93.2% | BT-549 breast 114% | MDA-MB-435 melanoma 105% | SW-620 colon 103% | MCF7 breast 75.1% | HCT-116 colon 97.7% | HCC-2998 colon 107% | KM12 colon 98.2%

O=C(Nc1ccccc1CNc1nc(Nc2ccc(OCCN3CCCC3)cc2)ncc1Cl)NC1CCCCC1
inactive: RPMI-8226 leukemia 60.8% | OVCAR-8 ovarian 57.5% | OVCAR-5 ovarian 114% | OVCAR-4 ovarian 46.6% | SK-OV-3 ovarian 104% | IGROV1 ovarian 88.1% | OVCAR-3 ovarian 99.5% | HS 578T breast 85.2% | NCI/ADR-RES ovarian 74% | T-47D breast 100% | BT-549 breast 83.7% | SW-620 colon 87.7% | MCF7 breast 55.2% | HCT-116 colon 90.9% | HCC-2998 colon 95.5% | KM12 colon 71.5%
active: SR leukemia 5.48% | MDA-MB-435 melanoma -83.9%

CC(=O)OCC(=O)O[C@@H]1C[C@]2(C(C)C)O[C@@]1(C)[C@@H]1CC[C@@H](C)[C@H]1[C@@H]2OC(=O)/C=C/c1ccccc1
inactive: SR leukemia 78.4% | RPMI-8226 leukemia 73.7% | OVCAR-8 ovarian 25% | OVCAR-5 ovarian 99.8% | OVCAR-4 ovarian 87.9% | SK-OV-3 ovarian 87.7% | IGROV1 ovarian 106% | OVCAR-3 ovarian 90.9% | NCI/ADR-RES ovarian 21.7% | T-47D breast 48.6% | MDA-MB-435 melanoma 95% | SW-620 colon 104% | MCF7 breast 77.8% | HCT-116 colon 81.5% | HCC-2998 colon 101% | KM12 colon 90.2%
active: HS 578T breast -18% | BT-549 breast 2.51%

CCOC(=O)c1cc(C(=O)c2cc(OC)cc(OC)c2)n2ncccc12
active: OVCAR-3 ovarian 0.928% | NCI/ADR-RES ovarian 7.11% | MDA-MB-435 melanoma 1.18%
inactive: SR leukemia 32.3% | RPMI-8226 leukemia 28.9% | OVCAR-8 ovarian 38.2% | OVCAR-5 ovarian 92.2% | OVCAR-4 ovarian 71.4% | SK-OV-3 ovarian 19.6% | IGROV1 ovarian 56.4% | HS 578T breast 31.5% | T-47D breast 32.9% | BT-549 breast 18.4% | SW-620 colon 18.4% | MCF7 breast 24.8% | HCT-116 colon 13.5% | HCC-2998 colon 66.7% | KM12 colon 27.8%

O=C(/C=C/c1ccco1)Nc1ncc(Cc2ccc(F)cc2)s1
active: OVCAR-3 ovarian -8.58% | NCI/ADR-RES ovarian 0.377% | MDA-MB-435 melanoma -17.6% | HCC-2998 colon 7.46%
inactive: SR leukemia 16.1% | RPMI-8226 leukemia 32.4% | OVCAR-8 ovarian 22.2% | OVCAR-5 ovarian 32.5% | OVCAR-4 ovarian 63.9% | SK-OV-3 ovarian 39.3% | IGROV1 ovarian 27.2% | HS 578T breast 11.3% | T-47D breast 49.3% | BT-549 breast 24.2% | SW-620 colon 25.4% | MCF7 breast 15.8% | HCT-116 colon 19.5% | KM12 colon 16.1%

Oc1cccc2c1NCCC2
active: OVCAR-3 ovarian 4.94% | HCT-116 colon 8.94%
inactive: SR leukemia 27.2% | RPMI-8226 leukemia 14.9% | OVCAR-8 ovarian 19.9% | OVCAR-5 ovarian 44.7% | OVCAR-4 ovarian 17.9% | SK-OV-3 ovarian 20.4% | IGROV1 ovarian 18.3% | HS 578T breast 24.3% | NCI/ADR-RES ovarian 23.7% | T-47D breast 22.1% | BT-549 breast 39.1% | MDA-MB-435 melanoma 15.4% | SW-620 colon 19.9% | MCF7 breast 13.1% | HCC-2998 colon 32.8% | KM12 colon 20.7%

O=C(CNc1ncco1)Nc1ccc(S(=O)(=O)c2ccc(NC(=O)CNc3ncco3)cc2)cc1
inactive: RPMI-8226 leukemia 11.2% | OVCAR-5 ovarian 28.5% | OVCAR-4 ovarian 17.5% | SK-OV-3 ovarian 76.1% | OVCAR-3 ovarian 104% | T-47D breast 29.3% | BT-549 breast 43.9% | MCF7 breast 18.9% | HCC-2998 colon 76.4% | KM12 colon 94.8%
active: SR leukemia -0.678% | OVCAR-8 ovarian -80.7% | IGROV1 ovarian -10.3% | HS 578T breast -4.97% | NCI/ADR-RES ovarian -12.5% | MDA-MB-435 melanoma 3.01% | SW-620 colon -82% | HCT-116 colon -80.7%

O=C(OCC(O)(CO)C(=O)NC12CC3CC(CC(C3)C1)C2)c1ccc(Cl)cc1 (stereo unspecified)
inactive: SR leukemia 86% | RPMI-8226 leukemia 105% | OVCAR-8 ovarian 92.2% | OVCAR-5 ovarian 100% | OVCAR-4 ovarian 107% | SK-OV-3 ovarian 99.7% | IGROV1 ovarian 110% | OVCAR-3 ovarian 101% | HS 578T breast 88.5% | NCI/ADR-RES ovarian 98.6% | T-47D breast 88.9% | BT-549 breast 102% | MDA-MB-435 melanoma 101% | SW-620 colon 103% | MCF7 breast 91.6% | HCT-116 colon 99.8% | HCC-2998 colon 106% | KM12 colon 103%

CCN=c1sc2c(n1NC(=O)c1cc3ccc1CCc1ccc(cc1)CC3)C(=O)c1ccccc1C2=O
active: SR leukemia -3.66% | RPMI-8226 leukemia -33.6% | OVCAR-8 ovarian -82.6% | OVCAR-5 ovarian -77.4% | OVCAR-4 ovarian -98.4% | IGROV1 ovarian -39.8% | OVCAR-3 ovarian -18.8% | HS 578T breast -8.98% | NCI/ADR-RES ovarian -22.8% | T-47D breast -19.8% | BT-549 breast -97.4% | MDA-MB-435 melanoma -97.1% | SW-620 colon -56.6% | MCF7 breast -63.1% | HCT-116 colon -50.9% | HCC-2998 colon -37.9% | KM12 colon -29.9%
inactive: SK-OV-3 ovarian 62%

O=c1ccc2nc(-c3ccccc3)nn(-c3ccccn3)c-2c1
active: SR leukemia 1.2% | OVCAR-3 ovarian -14.9% | T-47D breast -40.9% | SW-620 colon -46.2% | MCF7 breast -37.1%
inactive: RPMI-8226 leukemia 35.8% | OVCAR-8 ovarian 80% | OVCAR-5 ovarian 117% | OVCAR-4 ovarian 83.5% | SK-OV-3 ovarian 83.9% | IGROV1 ovarian 89% | HS 578T breast 101% | NCI/ADR-RES ovarian 101% | BT-549 breast 108% | MDA-MB-435 melanoma 94.6% | HCT-116 colon 42.7% | HCC-2998 colon 103% | KM12 colon 104%

O=C(c1ccccc1)[C@@H](c1ccccc1)[C@]1(O)C(=O)Nc2ccccc21
inactive: SR leukemia 102% | RPMI-8226 leukemia 100% | OVCAR-8 ovarian 92.6% | OVCAR-5 ovarian 82.1% | OVCAR-4 ovarian 98.7% | SK-OV-3 ovarian 84% | IGROV1 ovarian 98.4% | OVCAR-3 ovarian 94.2% | HS 578T breast 93.3% | NCI/ADR-RES ovarian 102% | T-47D breast 85.2% | BT-549 breast 95% | MDA-MB-435 melanoma 98.4% | SW-620 colon 100% | MCF7 breast 92.4% | HCT-116 colon 96.6% | HCC-2998 colon 104% | KM12 colon 85.5%

Cn1cc(-c2ccc3occ(-c4cccc(-c5ccncc5)c4)c3n2)cn1
active: SR leukemia 3.95% | RPMI-8226 leukemia 0.0083% | OVCAR-8 ovarian 7.42% | HS 578T breast -10.7% | NCI/ADR-RES ovarian 4.84% | T-47D breast -6.42% | MDA-MB-435 melanoma -2.73% | MCF7 breast 6.54%
inactive: OVCAR-5 ovarian 55.4% | OVCAR-4 ovarian 36.5% | SK-OV-3 ovarian 31.8% | IGROV1 ovarian 15.7% | OVCAR-3 ovarian 18.4% | BT-549 breast 10.9% | SW-620 colon 17.8% | HCT-116 colon 10.4% | HCC-2998 colon 45% | KM12 colon 12.4%

Oc1cccc(-c2nc(-c3n[nH]c(=S)n3-c3ccccc3)cc3c2[nH]c2ccccc23)c1
inactive: SR leukemia 19.2% | RPMI-8226 leukemia 17.8% | OVCAR-8 ovarian 24.7% | OVCAR-5 ovarian 73.1% | OVCAR-4 ovarian 56.8% | SK-OV-3 ovarian 37.3% | IGROV1 ovarian 24% | HS 578T breast 35.1% | NCI/ADR-RES ovarian 91.6% | T-47D breast 47.7% | SW-620 colon 20% | MCF7 breast 17.8% | HCT-116 colon 10.6% | KM12 colon 13%
active: OVCAR-3 ovarian 3.83% | BT-549 breast -15.9% | MDA-MB-435 melanoma 3.44% | HCC-2998 colon -15.2%
